Calls of active or inactive are those of the source.
Legend:
[1] = binders of probe aFSTL3 on microarray, primary screen, stem cell growth factor project, biochemical, small-molecule microarray, fluorescence 635/667 (AID 1064); conditions: higher = more signal;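 further: measures binding of the biotinylated anti-FSTL3 antibody to printed compounds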
[2] = binders from COS7 lysate, DM2A8 probe, primary screen, torsin A project, cell lysate, small-molecule microarray, fluorescence 635/667 (AID 1065); conditions: higher = more signal, COS7 lysate expressing mutant human TOR1A
[3] = binders of probe aFGF2 on microarray, primary screen, stem cell growth factor project, biochemical, small-molecule microarray, fluorescence 635/667 (AID 1067); conditions: higher = more signal;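 further: measures binding of biotinylated aFGF2 protein to printed compounds on slides; z-score merges feature fluorescence and signal-to-noise across triplicate slides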
[4] = binders of probe aFGF10 on microarray, primary screen, stem cell growth factor project, biochemical, small-molecule microarray, fluorescence 635/667 (AID 1071); conditions: higher = more signal;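 further: score merges 667 nm spot intensity and signal to noise from triplicate slides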
[5] = target: Neurogenic locus notch homolog protein 2 (Homo sapiens) (UniProt Q04721); assay: Notch2 binders on small-molecule microarrays, primary screen, biochemical, small-molecule microarray, 635 nm fluorescence, stem cell growth factors (AID 1073); conditions: Notch2 binding, higher = more signal
Chain of Neurogenic locus notch homolog protein 2 (Homo sapiens) (Q04721 whole entry, looked up, canonical isoform): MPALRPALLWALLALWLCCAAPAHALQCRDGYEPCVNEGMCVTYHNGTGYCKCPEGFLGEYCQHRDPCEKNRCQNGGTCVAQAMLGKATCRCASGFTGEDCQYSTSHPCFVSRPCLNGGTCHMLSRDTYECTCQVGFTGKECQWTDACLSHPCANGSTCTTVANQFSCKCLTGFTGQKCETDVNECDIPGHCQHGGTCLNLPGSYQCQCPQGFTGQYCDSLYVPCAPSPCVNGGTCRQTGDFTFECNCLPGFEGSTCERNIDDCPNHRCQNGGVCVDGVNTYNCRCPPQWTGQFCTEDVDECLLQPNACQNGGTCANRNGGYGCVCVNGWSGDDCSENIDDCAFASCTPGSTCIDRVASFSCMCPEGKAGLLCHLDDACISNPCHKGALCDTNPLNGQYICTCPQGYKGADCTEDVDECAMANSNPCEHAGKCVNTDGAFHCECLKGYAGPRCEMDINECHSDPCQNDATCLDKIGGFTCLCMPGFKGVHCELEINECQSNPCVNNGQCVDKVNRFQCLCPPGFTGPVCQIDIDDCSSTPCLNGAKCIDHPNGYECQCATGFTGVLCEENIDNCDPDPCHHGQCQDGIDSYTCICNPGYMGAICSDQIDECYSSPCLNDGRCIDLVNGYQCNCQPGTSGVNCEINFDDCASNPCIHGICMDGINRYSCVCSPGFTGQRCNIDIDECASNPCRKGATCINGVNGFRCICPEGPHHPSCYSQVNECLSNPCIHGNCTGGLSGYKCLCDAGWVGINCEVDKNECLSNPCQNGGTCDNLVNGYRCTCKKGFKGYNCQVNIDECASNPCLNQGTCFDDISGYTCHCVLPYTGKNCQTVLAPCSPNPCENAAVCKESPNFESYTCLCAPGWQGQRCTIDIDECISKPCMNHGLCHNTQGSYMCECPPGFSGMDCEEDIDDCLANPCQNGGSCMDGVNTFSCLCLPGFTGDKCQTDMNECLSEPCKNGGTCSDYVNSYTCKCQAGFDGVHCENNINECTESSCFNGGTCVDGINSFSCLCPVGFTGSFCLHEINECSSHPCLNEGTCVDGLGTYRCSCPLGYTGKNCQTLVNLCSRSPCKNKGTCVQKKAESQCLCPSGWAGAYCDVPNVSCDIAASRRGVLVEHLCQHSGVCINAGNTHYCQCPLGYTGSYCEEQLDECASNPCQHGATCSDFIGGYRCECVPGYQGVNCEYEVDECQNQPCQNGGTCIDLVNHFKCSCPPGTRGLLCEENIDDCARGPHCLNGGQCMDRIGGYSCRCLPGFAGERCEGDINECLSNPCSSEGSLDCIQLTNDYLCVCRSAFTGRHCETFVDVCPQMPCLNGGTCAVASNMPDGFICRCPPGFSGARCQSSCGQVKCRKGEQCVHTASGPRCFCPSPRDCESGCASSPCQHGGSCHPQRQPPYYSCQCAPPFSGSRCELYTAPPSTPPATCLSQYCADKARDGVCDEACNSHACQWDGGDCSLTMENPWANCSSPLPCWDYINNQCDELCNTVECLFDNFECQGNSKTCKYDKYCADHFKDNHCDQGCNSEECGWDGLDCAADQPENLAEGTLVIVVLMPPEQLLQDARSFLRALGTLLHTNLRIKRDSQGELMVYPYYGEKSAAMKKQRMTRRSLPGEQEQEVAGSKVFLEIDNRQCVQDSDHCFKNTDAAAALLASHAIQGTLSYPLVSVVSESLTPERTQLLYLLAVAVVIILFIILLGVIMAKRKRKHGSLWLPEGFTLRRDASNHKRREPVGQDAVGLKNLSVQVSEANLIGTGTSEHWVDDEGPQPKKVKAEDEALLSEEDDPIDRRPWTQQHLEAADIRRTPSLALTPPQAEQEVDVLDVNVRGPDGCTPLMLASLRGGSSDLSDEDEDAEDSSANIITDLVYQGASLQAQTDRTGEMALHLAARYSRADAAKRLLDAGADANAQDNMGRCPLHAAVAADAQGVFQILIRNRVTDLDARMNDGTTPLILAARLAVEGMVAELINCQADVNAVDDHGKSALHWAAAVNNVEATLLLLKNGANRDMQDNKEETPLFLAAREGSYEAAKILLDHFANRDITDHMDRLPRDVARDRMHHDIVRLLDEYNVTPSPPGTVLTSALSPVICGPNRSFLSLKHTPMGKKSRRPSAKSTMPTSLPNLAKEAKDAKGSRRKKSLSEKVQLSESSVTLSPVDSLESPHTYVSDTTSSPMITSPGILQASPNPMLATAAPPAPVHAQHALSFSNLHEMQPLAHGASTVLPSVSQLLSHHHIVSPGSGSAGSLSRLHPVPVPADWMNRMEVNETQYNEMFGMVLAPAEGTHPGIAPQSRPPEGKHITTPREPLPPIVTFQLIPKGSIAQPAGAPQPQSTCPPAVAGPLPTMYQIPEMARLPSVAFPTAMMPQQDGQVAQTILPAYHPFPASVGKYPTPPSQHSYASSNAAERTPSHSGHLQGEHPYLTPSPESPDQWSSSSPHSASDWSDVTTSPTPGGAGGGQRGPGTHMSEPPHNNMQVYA

[6] = target: Pro-neuregulin-1, membrane-bound isoform (Homo sapiens) (UniProt Q02297); assay: NRG1 binders on small-molecule microarrays, primary screen, psychiatric disease protein project, biochemical, small-molecule microarray, fluorescence 635/667 (AID 1075); conditions: NRG1 binding, 635 nm fluorescence, higher = more signal;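 further: score combines 667 nm spot fluorescence with signal to noise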
Chain of Pro-neuregulin-1, membrane-bound isoform (Homo sapiens) (Q02297 whole entry, looked up, the tested form may be a part, canonical isoform): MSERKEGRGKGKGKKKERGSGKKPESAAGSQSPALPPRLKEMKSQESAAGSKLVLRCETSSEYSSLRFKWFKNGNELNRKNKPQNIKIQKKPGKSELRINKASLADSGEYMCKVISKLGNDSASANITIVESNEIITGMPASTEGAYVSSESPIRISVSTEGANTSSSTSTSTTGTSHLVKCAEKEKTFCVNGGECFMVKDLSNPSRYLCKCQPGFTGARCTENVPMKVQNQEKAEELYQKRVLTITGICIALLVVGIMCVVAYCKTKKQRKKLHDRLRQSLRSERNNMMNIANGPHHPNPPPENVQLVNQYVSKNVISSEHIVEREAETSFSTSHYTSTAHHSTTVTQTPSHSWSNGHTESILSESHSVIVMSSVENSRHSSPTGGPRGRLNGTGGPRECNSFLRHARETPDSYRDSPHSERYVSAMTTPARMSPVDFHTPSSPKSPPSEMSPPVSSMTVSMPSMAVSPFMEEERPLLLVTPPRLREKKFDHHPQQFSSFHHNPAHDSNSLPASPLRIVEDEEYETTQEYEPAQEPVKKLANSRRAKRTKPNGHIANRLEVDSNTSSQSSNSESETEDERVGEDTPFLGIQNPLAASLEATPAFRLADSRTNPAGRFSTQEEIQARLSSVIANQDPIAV

[7] = test system: Neuregulin-1 EGF-like domain; assay: binders of neuregulin-1 EGF-like domain, primary screen, biochemical, small-molecule microarray, 635 nm fluorescence (AID 1081); conditions: small-molecule microarray binding, higher = more signal;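 further: binding of the protein to compounds printed on small-molecule microarray slides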
[8] = FRG1 promoter luciferase signal modulators, primary screen, FRG1 inhibition for FSHD, cell-based, C2C12 myotubes, firefly/Renilla luciferase, luminescence (AID 1084); conditions: higher = more signal, called active from +8 up or from −8 down
[9] = binders of probe aFST on microarray, primary screen, stem cell growth factor project, biochemical, small-molecule microarray, fluorescence 635/667 (AID 1086); conditions: higher = more signal;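 further: score merges 667 nm fluorescence with signal-to-noise of each printed compound spot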
[10] = binders of probe aHhip on microarray, primary screen, stem cell growth factor project, biochemical, small-molecule microarray, fluorescence 635/667 (AID 1087); conditions: higher = more signal;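 further: score merges spot fluorescence at 667nm with spot signal to noise ratio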

SMILES	composite z-score [1]	composite z-score [2]	composite z-score [3]	composite z-score [4]	composite z-score [5]	composite z-score [6]	composite z-score [7]	z-score [8]	composite z-score [9]	composite z-score [10]
CC[C@@H]1C=C(C(=O)O)[C@H](c2ccccc2)N1S(=O)(=O)c1ccc(C)cc1	0.262	0.577	0.0663	0.829	1.53	1.19	1.38	-1.24 (inactive)	0.635	-0.0296
O=C1OCCC=C[C@H]2OC34C=CCN(c5ccc6ccccc6c5)C(=O)[C@H]3N(CCCO)C(=O)[C@@H]4C12 (stereo not given in full)	0.796	-2.38	-0.258	-0.736	-2.08	-0.962	-0.948	-0.0625 (inactive)	-0.723	-0.134
O=C(O)[C@@H]1C[C@@H]2C(=O)N3CCC[C@H]3C(=O)N2[C@@H]1c1ccc(O)cc1	1.18	0.607	-0.0058	0.0314	0.0995	0.956	1	7.28 (inactive)	0.387	0.35
CCOC(=O)C1=CC[C@@H](c2ccccc2F)N(S(=O)(=O)c2ccc(C)cc2)[C@H]1c1ccccc1	-0.419	-0.0956	-0.0253	0.765	1.46	0.65	0.677	-3.46 (inactive)	0.789	-0.11
COc1ccc([Si](C)(C)[C@@H]2[C@@H](CC(=O)N3Cc4ccccc4C[C@H]3CO)O[C@]3(C(=O)N(Cc4ccc(N5C(=O)c6cccc7cccc5c67)cc4)c4ccccc43)[C@H]2C)cc1	-0.184	0.614	-0.0136	0.637	1.21	0.325	1.17	-1.88 (inactive)	0.0242	-0.361
CC(C)C(CO)N1C(=O)[C@@H]2[C@H]3C(=O)OCC=C[C@H]3OC23C=CCN(c2ccc(Cl)cc2)C(=O)[C@@H]13 (stereo not given in full)	-0.0597	-0.61	-0.141	-0.385	-0.659	-0.7	0.436	-0.459 (inactive)	-0.243	-0.313
[N-]=[N+]=NCc1ccccc1C[C@@]1(C(N)=O)N=C(c2ccc(OCCCO)cc2)O[C@@H]1c1ccccc1	0.218	-0.173	-0.0592	-0.257	0.608	2.15	1.16	-1.67 (inactive)	0.249	0.107
C[N+](C)(C)CCCC[C@@H]1NC(=O)[C@@H]2C[C@H](C(=O)NCCCCCCN)[C@H](c3cccc(OCCO)c3)N2C1=O	2.69	2.09	0.239	0.494	0.731	2.31	1.38	-0.155 (inactive)	2.1	1.05
COC(=O)C(CC#Cc1ccc2c(c1)[C@]1(C(=O)N2)[C@H](c2ccc(O)cc2)N2[C@H](c3ccccc3)[C@H](c3ccccc3)OC(=O)[C@H]2[C@@H]1C(=O)NC[C@H](O)c1ccccc1)C(=O)OC	-0.14	0.249	-0.0592	1.06	0.791	-0.0744	1.4	0.798 (inactive)	0.257	0.0749
COC(=O)[C@@]1(Cc2ccc(F)cc2)[C@H]2c3cc(C(=O)N4CCCC4)n(Cc4ccc(C)c(F)c4F)c3C[C@H]2CN1C(=O)c1ccccc1	0.573	-0.0621	-0.0887	-0.227	1.11	1.29	1.35	2.59 (inactive)	0.409	-0.0618
CCCC[C@@H](O)C1=C(COc2ccccc2)C[C@H]2C(=O)N(Cc3ccccc3)C(=O)[C@H]2[C@H]1CO	-0.123	0.195	-0.147	0.479	0.339	1.01	0.426	-0.791 (inactive)	-0.0226	-0.449
C=CC[C@@H](OC(=O)Nc1ccc(OC)cc1)c1ccc(O)c(F)c1	0.93	0.141	-0.141	-0.97	-1.43	0.952	1.13	6.36 (inactive)	-0.535	-0.216
CCOC(=O)C1=CC[C@@H](c2ccccc2)N(S(=O)(=O)c2ccc(C)cc2)[C@H]1c1ccccc1	0.322	0.13	-0.0073	0.296	1.37	0.334	0.628	-2.4 (inactive)	0.77	-0.265
CC(C)(C)OC(=O)CC[C@@]1(C(=O)NCC(O)CO)N=C(c2ccc(OCCCO)cc2)O[C@@H]1c1ccccc1CN=[N+]=[N-] (stereo not given in full)	0.316	1.86	-0.0249	0.426	1.49	1.01	1.48	3.3 (inactive)	0.544	-0.0994
C=CCN1C(=O)[C@]2(CCC(=O)OC(C)(C)C)N=C(c3ccc(OCCCO)cc3)O[C@@H]2c2ccccc21	0.369	0.401	-0.0791	-0.475	0.729	0.811	0.542	-2.29 (inactive)	0.0909	-0.0994
CC(C)N1C(=O)c2ccccc2[C@@H](C(=O)NCCN2CCOCC2)[C@@H]1c1ccc(CO)cc1	0.197	-0.831	-0.22	-1.54	-1.61	1.12	1.28	-0.571 (inactive)	-0.727	-0.284
COC(=O)[C@@]1(Cc2ccc(F)cc2)[C@H]2c3cc(C(=O)N(C)C)n(CCc4ccc(OC)c(Br)c4)c3C[C@H]2CN1C(=O)c1ccccc1	0.859	-0.694	0.361	0.675	0.716	0.988	1.29	3.92 (inactive)	1.48	0.424

From PubChem BioAssay
